This is an account of results in PubChem BioAssay (NCATS).

The target in test [1] is ATP-dependent DNA helicase Q1 (Homo sapiens) (UniProt P46063). Briefly: qHTS Validation Assay for Inhibitors of RecQ-Like Dna Helicase 1 (RECQ1) (AID 2353).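 Also: plate controls were DMSO vehicle for no effect and enzyme-free control for full effect.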 Summed up: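 RECQ1T1 50 nM; forked duplex (20 bp + 30-nt ss tails) 200 nM, ATP 2 mM final; pH 8.0, 2 mM MgCl2, 2.5 ug/ml poly(dI-dC); 15 min compound preincubation; discontinuous kinetic read over 2 h at RT.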
A general note: In qHTS, concentration-response curves come from the screen itself.

Test [2] can be described thus: Validation screen for inhibitors of Lassa infection (AID 463096; calls by dose curve; also: % is scaled to controls: 0 for no effect and ±100 for the full control effect).
Test [3] is described as follows: Quantitative high throughput screen for delayed death inhibitors of the malarial parasite plastid, 48 hour incubation (AID 488752). Also: nearly all actives have a fitted effect of over 65% in size. Also: potency is read from the fitted curve at half-maximal effect. Summed up:
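Luciferase-expressing P. falciparum in RBCs, 2% Hct, 0.1% parasitemia final; RPMI 1640 + 0.5% Albumax; 48 h, 37 C, 5% CO2; luminescence readout, signal drop = growth inhibition.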

Test [4] deals with M-phase phosphoprotein 8 (Homo sapiens) (UniProt Q99549). Briefly: qHTS Validation Assay for Inhibitors for MPP8 Chromodomain Interactions with Methylated Histone Tails (AID 488949). Also: nearly all actives have a fitted effect of over 55% in size. Also: potency is read from the fitted curve at half-maximal effect. An outline of the steps:
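50 nM MPP8 + 50 nM b-H3K9me3 peptide, PBS pH 7.4/0.01% Tween-20, 30 min RT; + cpd 30 min RT; + AlphaScreen donor/Ni-chelate acceptor beads 10 ug/mL final, 30 min dark; luminescence read.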

Test [5] has as its target Thyrotropin receptor (Homo sapiens) (UniProt P16473). Briefly: qHTS Assay for Antagonists of the Thyroid Stimulating Hormone Receptor (AID 488980). Also: 0% is about no effect. An outline of the steps:
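Readout is cAMP by HTRF competition between cellular cAMP and cAMP-d2 for a cryptate-labelled antibody. Antagonism was assessed in TSHR-transfected HEK293 cells stimulated with 4 nM TSH (EC80, final) in the presence of RO 20-1724.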

Test [6] addresses Thyrotropin-releasing hormone receptor (Homo sapiens) (UniProt P34981). Briefly: qHTS for Small Molecule Agonists and Allosteric Enhancers of Human TRH Receptor: Validation Screen for Agonists (AID 493127;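 active = calcium activation more than 3 SD above the typical response in the agonist read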;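 also: intracellular calcium rise by fluo-8 fluorescence before TRH EC20 addition; 0% is about no effect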). The settings on record: TRH receptor agonist cell assay; at 2 µM; stronger effect = higher value. Summed up:
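Read-out: intracellular calcium release measured kinetically by FDSS (fluo-8, ex 480/em 530 nm), 1 reading/s after a 10-cycle baseline. TRHR cells, 2000/well, cultured 18 h at 33.5C, dye-loaded at room temp. Compound-evoked positive calcium signal flags agonists.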

Test [7] addresses Galactokinase (Homo sapiens) (UniProt P51570). Briefly: qHTS Validation Assay for Inhibitors of Human Galactokinase (GALK) (AID 493189). Also: 0% is about no effect. An outline of the steps:
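5 nM GALK / 100 uM galactose / 35 uM ATP, 20 mM HEPES pH8.0, 5 mM MgCl2, 60 mM NaCl, 1 mM DTT, 0.01% BSA (final). RT 1 h; Kinase-Glo Plus luminescence.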

A short description of test [8]: Validation screen for small molecules that induce DNA re-replication in SW480 colon adenocarcinoma cells (AID 504364). Also: 0% is about no effect. An outline of the steps:
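Read-out: total Hoechst intensity of nuclei by fluorescence scanning imager; hits raise the fraction of nuclei with elevated DNA content. Cells received compound for 48 hr at 37 C before a 40 min stain.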

The target in test [9] is Voltage-gated inwardly rectifying potassium channel KCNH2 (Homo sapiens) (UniProt Q12809). Briefly: qHTS Assay for Small Molecule Inhibitors of the Human hERG Channel Activity (AID 588834).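 Also: lower thallium flux fluorescence means stronger hERG block; nearly all actives have a fitted effect of over 50% in size.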 Also: potency is read from the fitted curve at half-maximal effect. Summed up:
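Step 1: BacMam hERG transduction of U2OS, 4 hrs RT. Step 2: overnight 37 °C, plate 2000 cells/well, 4 hr. Step 3: FluxOR load, compound 10 min, stimulate, read fluorescence.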

Test [10] deals with Rap guanine nucleotide exchange factor 4 (Homo sapiens) (UniProt Q8WZA2). Briefly: Confirmatory qHTS for antagonist of cAMP-regulated guanine nucleotide exchange factor 4 (EPAC2) (AID 1645885). Also: nearly all actives have a fitted effect of over 25% in size. Also: potency is read from the fitted curve at half-maximal effect.
Test [11] concerns the target Estrogen receptor (Homo sapiens) (UniProt P03372). Briefly: qHTS assay for small molecule antagonists of estrogen receptor alpha signaling (AID 588513; active = well fitted curve in the direction sought with a large enough effect in the signal ratio, with a control signal flat, not every such curve was filed as active; inconclusive = small, poorly fitted or top-dose-only effect, or effect the other way, or a change in a side signal; inactive = no such curve, though single readings can be large or run the other way; the % refers to the signal ratio; also: potency is read from the fitted curve at half-maximal effect). Summed up:
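Fluorescence from CCF4 substrate after 2 h at room temperature gave reporter activity; cells had been exposed to compound and 0.5nM 17-beta-estradiol for 18 h at 37 C. Hill-equation fitting yielded IC50 and maximal response.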

For test [12], the target named is Glucocorticoid receptor (Homo sapiens) (UniProt P04150). Briefly: qHTS assay for small molecule agonists of glucocorticoid receptor signaling (AID 588532; active = well fitted curve in the direction sought with a large enough effect in the signal ratio, with a control signal flat; inconclusive = small, poorly fitted or top-dose-only effect, or a change in a side signal; inactive = no such curve, though single readings can be large or run the other way; the % refers to the signal ratio;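 also: 100% = dexamethasone at 0.1 µM and 0% = DMSO only wells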). The settings on record: HeLa MMTV-bla, beta-lactamase ratio, agonist, 18 h; stronger effect = higher value; percent of dexamethasone control, DMSO zero. An outline of the steps: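 Stimulation of a glucocorticoid response element-driven beta-lactamase gene was measured in HeLa cells. Responses were scaled between DMSO basal and 0.1 uM dexamethasone, then fitted for half-maximal stimulation.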

Test [13] has as its target Vitamin D3 receptor (Homo sapiens) (UniProt P11473). Briefly: qHTS assay for small molecule antagonists of vitamin D receptor signaling (AID 588541; calls by dose curve;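 also: receptor activated by calcitriol during compound treatment; % is scaled to controls: 0 for no effect and ±100 for the full control effect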). An outline of the steps:
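VDR-UAS-bla HEK293T cells (2000/well, 2% charcoal-stripped FBS) were treated with titrated compounds plus 1-alpha,25-dihydroxyvitamin D3 (50 nM or 3 nM final) for 16 h at 37 C. CCF4 beta-lactamase fluorescence was read; Hill fits gave IC50.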

Test [14] can be described thus: qHTS assay for environmental chemicals that activate the Aryl hydrocarbon Receptor (AhR) signaling pathway (AID 651777). Also: nearly all actives have a fitted effect of over 15% in size. Also: potency is read from the fitted curve at half-maximal effect. As to activation: % of control where 0% means no effect. The settings on record: 1A2-DRE human hepatoma cells, luciferase, 24 h; activation: stronger effect = higher value. Summed up: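 Following a 24 hr incubation with test chemicals at 37 C and 5% CO2, 1A2-DRE human hepatoma cells received One-Glo reagent; after 30 min at room temperature, luciferase output reflected CYP1A2 induction via AhR.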

The target of test [15] is Peroxisome proliferator-activated receptor alpha (Homo sapiens) (UniProt Q07869). Briefly: qHTS assay for small molecule agonists of the peroxisome proliferator-activated receptor alpha (PPARalpha) signaling pathway (AID 651778). Also: % of control where 0% means no effect. The following applies: PathHunter PPARalpha complementation, chemiluminescence, 6 h; stronger effect = higher value. An outline of the steps: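 Cells plated at 2,000/well and held overnight at 37 C, 5% CO2, then compound added by pin tool for 6 hr; after PathHunter detection reagent and 60 min at room temperature, chemiluminescence from enzyme complementation was read.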

Test [16] is described as follows: qHTS assay for cell viability of the p53RE-bla HCT-116 cell line (AID 743292). Also: % is scaled to controls: 0 for no effect and ±100 for the full control effect; nearly all actives have a fitted effect of over 55% in size. Summed up:
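After plating at 4,000 cells per well and a 5 h rest at 37 C, HCT-116 cells carrying p53RE-bla received test chemicals in DMSO. Sixteen hours later at 37 C, CellTiter-Glo was added and luminescence recorded following 30 min at room temperature.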

A further test concerns CP297. Briefly: qHTS profiling for inhibitors of Plasmodium falciparum proliferation (AID 504749).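 Also: 0% = DMSO vehicle and full inhibition = artemisinin control; nearly all actives have a fitted effect of over 60% in size.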 The settings on record: P. falciparum in erythrocytes, SYBR Green DNA, 72 h; series mostly up to 28.7 µM. An outline of the steps:
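Fluorescence of SYBR Green-bound parasite DNA, read at 485/535 nm, served as the growth measure. Infected erythrocytes were cultured with compound 72 h; artemisinin (0.29 uM) and DMSO wells defined the normalization range.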

A short description of test [17]: qHTS Assay for Identification of Small Molecule Antagonists for Thrombopoietin (TPO) Signaling Pathway (AID 918). Also: potency is read from the fitted curve at half-maximal effect; nearly all actives have a fitted effect of over 60% in size. The settings on record: TPO-dependent cell signaling reporter, antagonist mode. Summed up:
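Luminescence read-out: GPIIb-promoter luciferase in Ba/F3 cells carrying human TPO receptor. Compounds added with 26 pM TPO (EC50), 24 hrs, 37 C, 5% CO2; cells deprived of IL-3 overnight beforehand. Inhibition of signal scored.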

Test [18] is described as follows: qHTS profiling of the MIPE4 collection as inhibitors of Plasmodium falciparum (3D7) proliferation (AID 743344; call rule not given here;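 also: scaled between DMSO vehicle wells and 0.29 µM artemisinin as full inhibition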). The settings on record: P. falciparum 3D7 in erythrocytes, SYBR Green DNA fluorescence, 72 h; at 28.5 µM (top of the series) unless noted. Summed up:
(§1)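 Parasite DNA was quantified by SYBR Green I fluorescence (ex 485, em 535 nm) after overnight lysis in saponin/Triton buffer at room temperature. Cultures at 0.3% parasitemia and 2.5% hematocrit were first exposed to compound for 72 h at 37 C; signals were normalised to artemisinin (0.29 uM) and vehicle wells.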

Test [19] in a line: qHTS profiling of the MIPE4 collection as inhibitors of Plasmodium falciparum (DD2) proliferation (AID 743345; call rule not given here). The settings on record: P. falciparum Dd2 in erythrocytes, SYBR Green DNA, 72 h; at 28.5 µM (top of the series) unless noted. Summed up:
as §1

Values joined by “and” are separate entries in the source; they are usually repeats but may differ in a detail not shown here. Identical values can stand only once. Active and inactive are the calls of the source. Unless noted, calls follow the shape of the dose curve; as a rule, active = well fitted curve in the direction sought with a large enough effect; inconclusive = small, poorly fitted or top-dose-only effect, or another doubt; inactive = no such curve, though single readings can be large; an effect the other way counts as inactive or inconclusive.

Chain of Peroxisome proliferator-activated receptor alpha (Homo sapiens) (Q07869 whole entry, looked up): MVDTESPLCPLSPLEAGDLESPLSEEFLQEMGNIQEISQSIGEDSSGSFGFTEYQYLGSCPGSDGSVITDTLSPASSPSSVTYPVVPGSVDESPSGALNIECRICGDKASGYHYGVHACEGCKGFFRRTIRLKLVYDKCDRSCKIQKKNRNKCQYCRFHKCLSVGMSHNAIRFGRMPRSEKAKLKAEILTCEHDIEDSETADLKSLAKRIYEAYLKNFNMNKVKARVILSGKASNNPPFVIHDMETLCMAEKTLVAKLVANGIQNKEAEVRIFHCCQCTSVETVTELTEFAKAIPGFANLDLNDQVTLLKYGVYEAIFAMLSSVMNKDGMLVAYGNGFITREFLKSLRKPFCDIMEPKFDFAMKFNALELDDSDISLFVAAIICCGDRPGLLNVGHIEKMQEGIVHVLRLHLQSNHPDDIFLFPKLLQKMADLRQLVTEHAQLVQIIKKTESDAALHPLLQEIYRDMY
Chain of Glucocorticoid receptor (Homo sapiens) (P04150 whole entry, looked up): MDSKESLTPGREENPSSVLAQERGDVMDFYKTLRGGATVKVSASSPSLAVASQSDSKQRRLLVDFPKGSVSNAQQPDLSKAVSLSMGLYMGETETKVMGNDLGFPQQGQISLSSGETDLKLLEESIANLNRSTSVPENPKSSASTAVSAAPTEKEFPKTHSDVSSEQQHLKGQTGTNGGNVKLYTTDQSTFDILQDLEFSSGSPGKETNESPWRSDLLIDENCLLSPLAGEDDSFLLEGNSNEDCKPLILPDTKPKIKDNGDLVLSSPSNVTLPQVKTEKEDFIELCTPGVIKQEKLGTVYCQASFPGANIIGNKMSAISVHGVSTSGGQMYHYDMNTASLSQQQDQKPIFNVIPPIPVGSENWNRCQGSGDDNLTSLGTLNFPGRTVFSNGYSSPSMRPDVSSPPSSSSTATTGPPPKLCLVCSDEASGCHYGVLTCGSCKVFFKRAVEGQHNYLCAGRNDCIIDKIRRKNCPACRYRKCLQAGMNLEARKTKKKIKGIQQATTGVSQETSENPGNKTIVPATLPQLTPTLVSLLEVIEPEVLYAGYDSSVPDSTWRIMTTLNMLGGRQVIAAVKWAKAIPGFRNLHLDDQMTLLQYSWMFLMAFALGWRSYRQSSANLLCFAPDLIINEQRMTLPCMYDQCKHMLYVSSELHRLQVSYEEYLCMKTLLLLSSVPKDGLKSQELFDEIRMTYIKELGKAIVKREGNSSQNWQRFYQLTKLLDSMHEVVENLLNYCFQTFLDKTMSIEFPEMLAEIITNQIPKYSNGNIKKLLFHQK
Chain of M-phase phosphoprotein 8 (Homo sapiens) (Q99549 whole entry, looked up): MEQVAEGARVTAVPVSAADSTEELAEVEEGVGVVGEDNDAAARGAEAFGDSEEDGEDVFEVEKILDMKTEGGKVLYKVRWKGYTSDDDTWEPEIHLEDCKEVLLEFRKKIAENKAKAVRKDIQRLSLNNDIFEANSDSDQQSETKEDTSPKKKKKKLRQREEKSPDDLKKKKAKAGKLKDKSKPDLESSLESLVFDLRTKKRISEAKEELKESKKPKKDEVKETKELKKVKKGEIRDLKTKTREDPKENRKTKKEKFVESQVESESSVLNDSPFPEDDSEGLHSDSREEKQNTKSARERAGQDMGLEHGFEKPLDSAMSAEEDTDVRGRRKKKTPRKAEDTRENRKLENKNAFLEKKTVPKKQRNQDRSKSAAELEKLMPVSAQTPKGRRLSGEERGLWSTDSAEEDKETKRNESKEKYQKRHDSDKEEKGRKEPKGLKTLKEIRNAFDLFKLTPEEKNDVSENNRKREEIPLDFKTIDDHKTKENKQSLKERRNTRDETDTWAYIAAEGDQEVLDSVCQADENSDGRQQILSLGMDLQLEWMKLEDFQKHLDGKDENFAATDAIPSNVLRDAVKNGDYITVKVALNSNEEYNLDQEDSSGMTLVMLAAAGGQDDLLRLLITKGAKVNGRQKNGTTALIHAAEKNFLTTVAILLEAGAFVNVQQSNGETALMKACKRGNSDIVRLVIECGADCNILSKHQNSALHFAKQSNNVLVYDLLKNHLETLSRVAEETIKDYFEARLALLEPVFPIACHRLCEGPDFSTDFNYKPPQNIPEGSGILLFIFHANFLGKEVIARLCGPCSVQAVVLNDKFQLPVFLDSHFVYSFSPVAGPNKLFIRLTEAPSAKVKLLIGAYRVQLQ
Chain of Vitamin D3 receptor (Homo sapiens) (P11473 whole entry, looked up): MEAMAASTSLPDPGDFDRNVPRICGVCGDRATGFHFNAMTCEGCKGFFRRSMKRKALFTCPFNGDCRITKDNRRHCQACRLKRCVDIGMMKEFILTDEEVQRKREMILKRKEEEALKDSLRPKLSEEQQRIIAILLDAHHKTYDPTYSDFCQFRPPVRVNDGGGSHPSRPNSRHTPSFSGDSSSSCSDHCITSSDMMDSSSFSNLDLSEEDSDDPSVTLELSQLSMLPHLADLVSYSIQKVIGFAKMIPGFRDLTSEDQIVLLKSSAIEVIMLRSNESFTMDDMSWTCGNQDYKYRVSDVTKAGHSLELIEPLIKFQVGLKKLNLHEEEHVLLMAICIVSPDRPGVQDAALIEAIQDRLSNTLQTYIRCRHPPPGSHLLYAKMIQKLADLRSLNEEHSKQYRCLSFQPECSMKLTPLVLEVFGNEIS
Chain of Rap guanine nucleotide exchange factor 4 (Homo sapiens) (Q8WZA2 whole entry, looked up): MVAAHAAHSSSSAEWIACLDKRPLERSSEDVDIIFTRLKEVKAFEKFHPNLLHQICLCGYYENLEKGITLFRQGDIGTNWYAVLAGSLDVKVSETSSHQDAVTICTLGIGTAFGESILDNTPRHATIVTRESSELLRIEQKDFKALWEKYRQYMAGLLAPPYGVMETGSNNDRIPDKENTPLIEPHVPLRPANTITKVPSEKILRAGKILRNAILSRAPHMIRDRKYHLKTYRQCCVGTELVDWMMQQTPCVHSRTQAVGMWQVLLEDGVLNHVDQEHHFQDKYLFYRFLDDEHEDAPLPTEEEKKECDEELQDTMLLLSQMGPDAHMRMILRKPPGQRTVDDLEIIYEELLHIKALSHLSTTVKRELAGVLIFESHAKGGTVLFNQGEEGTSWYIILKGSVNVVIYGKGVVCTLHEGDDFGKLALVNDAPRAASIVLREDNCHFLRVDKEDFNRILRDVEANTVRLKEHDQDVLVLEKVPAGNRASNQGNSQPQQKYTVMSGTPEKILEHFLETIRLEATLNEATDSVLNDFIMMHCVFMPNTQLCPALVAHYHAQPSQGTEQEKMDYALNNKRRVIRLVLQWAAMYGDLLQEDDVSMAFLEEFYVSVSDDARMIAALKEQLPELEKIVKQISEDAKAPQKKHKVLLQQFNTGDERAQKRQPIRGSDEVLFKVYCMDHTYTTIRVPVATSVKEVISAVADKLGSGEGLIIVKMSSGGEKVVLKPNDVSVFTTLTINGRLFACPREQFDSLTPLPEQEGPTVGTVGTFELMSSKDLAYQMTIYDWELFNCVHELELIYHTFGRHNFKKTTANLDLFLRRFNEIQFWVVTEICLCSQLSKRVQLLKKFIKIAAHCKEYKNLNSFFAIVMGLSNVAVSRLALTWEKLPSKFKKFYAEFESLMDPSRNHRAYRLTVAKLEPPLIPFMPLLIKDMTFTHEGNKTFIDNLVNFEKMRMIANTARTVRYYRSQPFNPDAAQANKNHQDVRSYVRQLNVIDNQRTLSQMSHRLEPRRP
Chain of Thyrotropin receptor (Homo sapiens) (P16473 whole entry, looked up): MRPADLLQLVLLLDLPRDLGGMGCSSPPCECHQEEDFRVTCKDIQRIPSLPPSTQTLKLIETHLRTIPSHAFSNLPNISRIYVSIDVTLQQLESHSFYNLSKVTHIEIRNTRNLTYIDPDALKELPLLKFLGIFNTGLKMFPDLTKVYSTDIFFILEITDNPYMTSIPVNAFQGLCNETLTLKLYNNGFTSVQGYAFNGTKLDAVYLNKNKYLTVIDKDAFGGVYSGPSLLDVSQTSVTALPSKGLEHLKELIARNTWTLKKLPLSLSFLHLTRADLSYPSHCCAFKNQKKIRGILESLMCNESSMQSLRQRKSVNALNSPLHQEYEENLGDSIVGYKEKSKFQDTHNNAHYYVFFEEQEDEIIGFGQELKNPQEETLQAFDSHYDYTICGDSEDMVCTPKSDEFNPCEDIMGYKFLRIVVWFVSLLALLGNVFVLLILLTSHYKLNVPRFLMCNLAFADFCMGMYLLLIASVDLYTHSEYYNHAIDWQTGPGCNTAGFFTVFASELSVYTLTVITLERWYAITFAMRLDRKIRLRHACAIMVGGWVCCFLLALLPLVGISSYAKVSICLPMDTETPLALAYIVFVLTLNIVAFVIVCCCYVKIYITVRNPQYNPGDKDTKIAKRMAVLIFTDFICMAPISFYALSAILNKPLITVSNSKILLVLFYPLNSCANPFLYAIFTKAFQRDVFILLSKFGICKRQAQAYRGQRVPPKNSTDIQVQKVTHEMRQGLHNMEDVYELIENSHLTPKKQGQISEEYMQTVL
Chain of ATP-dependent DNA helicase Q1 (Homo sapiens) (P46063 whole entry, looked up): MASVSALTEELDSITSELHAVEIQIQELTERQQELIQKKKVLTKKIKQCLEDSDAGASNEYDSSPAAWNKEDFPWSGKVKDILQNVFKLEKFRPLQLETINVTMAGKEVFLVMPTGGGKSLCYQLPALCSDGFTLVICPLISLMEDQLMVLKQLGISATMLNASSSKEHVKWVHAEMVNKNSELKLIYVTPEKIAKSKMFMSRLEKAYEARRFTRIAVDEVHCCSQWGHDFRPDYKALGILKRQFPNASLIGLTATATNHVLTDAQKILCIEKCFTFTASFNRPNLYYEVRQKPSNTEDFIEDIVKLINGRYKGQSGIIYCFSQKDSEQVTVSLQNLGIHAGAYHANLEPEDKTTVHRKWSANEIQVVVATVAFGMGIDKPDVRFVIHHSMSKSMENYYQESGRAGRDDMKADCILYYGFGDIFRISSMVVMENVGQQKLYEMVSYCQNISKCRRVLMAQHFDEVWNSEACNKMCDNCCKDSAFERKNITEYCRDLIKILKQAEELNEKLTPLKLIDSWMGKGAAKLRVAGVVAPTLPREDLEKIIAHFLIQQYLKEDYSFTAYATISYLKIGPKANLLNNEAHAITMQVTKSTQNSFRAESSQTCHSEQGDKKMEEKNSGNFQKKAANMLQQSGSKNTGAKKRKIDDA

Consider `N#CC(C#N)=Cc1ccc([N+](=O)[O-])c(O)c1`, for which the Potency result in test [1], in test [2], in test [3], in [4], in test [8] and in [9] was “inactive” each time. Also, the outcome in [5] and in test [7] was inactive. Moreover, in test [6], the activation is -0.188% (inactive).
Consider `O=C1CS[C@@H](c2ccccc2Cl)c2cc(Cl)ccc2N1`, for which the Potency in [10] was 49.4 µM (active).
With `CN1CCc2cc(O)cc3c2C1Cc1ccc(O)c(O)c1-3` (stereo not given), the Potency entry in test [1], in test [2] and in [8] was “inactive” in each case. For the same compound, the Potency in test [3] was 18.5 µM (active); in test [4] it was 22.4 µM (active). Moreover, the call in test [5] and in test [7] was inactive. The activation in [6] was 1.44% (inactive).
On to `CN1Cc2ccccc2[C@@H]2c3cccc4[nH]cc(c34)C[C@H]21`, for which, in [10], the Potency result was “inactive”.
`CC(C)(c1ccc(OCC2CO2)cc1)c1ccc(OCC2CO2)cc1` (stereo not given): the Potency in test [11] was 31.6 µM [inconclusive] (active); in test [9], 28.2 µM (active). Besides, the activation in test [12] is -1.68% (inactive) and 2.51% (inactive); in [14], -0.167% (inactive) and 1.71% (inactive). Besides, the outcome in test [13] and in [16] was inactive. Further, the max response in [15] was -4.29% (inactive) and -0.125% (inactive).
As to `CCN1C[C@]2(COC)[C@H](O)C[C@H](OC)[C@]34C1C([C@H](OC)[C@H]23)[C@]1(OC(C)=O)C2[C@@H](OC(=O)c3ccccc3)C(O)(C[C@H]24)[C@@H](OC)[C@@H]1O`, in the test with CP297, the Potency entry is “inactive”.
For the compound `Cc1ccc2cc3c(ccc4ccccc43)c3c2c1CC3`, in [11], the Potency entry was “inactive”. Besides, the activation in test [12] is 4.51% (inactive). Besides, the result in test [13] and in test [16] was inactive. Moreover, in test [14], the Potency is 8.91 µM (active). Also, the max response in test [15] is -0.967% (inactive).
On to `CN1[C@@H]2CC[C@H]1CC(O[C@@H](c1ccccc1)c1ccc(Cl)cc1)C2` (stereo not given in full), for which the Potency in [17] is 12.6 µM (active).
Consider `O=C1CC[C@@]2(O)[C@H]3Cc4ccc(O)c5c4C2(CCN3CC2CC2)[C@H]1O5`, for which the parasite growth, % of DMSO control in [18] was 101%. In test [19], the parasite growth remaining, % of DMSO control (lower = more inhibition) was 82%.
Take `Cc1ncc(C[n+]2csc(CCO)c2C)c(=O)[nH]1`: the parasite growth, % of DMSO control in [18] came to 96.7%. In test [19], the parasite growth remaining, % of DMSO control (lower = more inhibition) amounted to 104%.
For the compound `CCN(CC)CCO[C@H]1CC[C@@]2(C)C(=CC[C@@H]3[C@H]2CC[C@]2(C)C(=O)CC[C@H]32)C1`, the Potency result in the test on CP297 is “inactive”.
Take `CNc1ccc2oc(C[C@H]3O[C@]4(CC[C@H]3C)O[C@H]([C@H](C)C(=O)c3ccc[nH]3)[C@H](C)C[C@H]4C)nc2c1C(=O)O`: the Potency in [17] was 3.16 µM (active).
